# According to PubChem BioAssay (NCATS):
# Inconclusive results are not listed. The list shows a part of the results. The source made the active and inactive calls. Unless noted, the call rests on the fitted dose curve.
# Tests used:
# [1] = qHTS for Inhibitors of the Functional Ribonucleoprotein Complex (vRNP) of Lassa (LASV) Arenavirus: Viability assay - alamar blue signal for LASV Primary Screen (AID 1347083; calls by dose curve; tested in HEK293 reporter line; further: nearly all actives have a fitted effect of over 80% in size; further: potency means the concentration at half of the fitted maximal effect)
# [2] = molecular target: Nucleoprotein (Lymphocytic choriomeningitis virus (strain Armstrong)) (UniProt P09992); test: qHTS for Inhibitors of the Functional Ribonucleoprotein Complex (vRNP) of Lymphocytic Choriomeningitis Arenaviruses (LCMV): LCMV Primary Screen - GLuc reporter signal (AID 1347086); further: nearly all actives have a fitted effect of over 70% in size; further: potency means the concentration at half of the fitted maximal effect; on activity change, negative = inhibition: on the % scale 0 is the no-effect control and ±100 the full control effect
# Chain of Nucleoprotein (Lymphocytic choriomeningitis virus (strain Armstrong)) (P09992 whole entry, looked up): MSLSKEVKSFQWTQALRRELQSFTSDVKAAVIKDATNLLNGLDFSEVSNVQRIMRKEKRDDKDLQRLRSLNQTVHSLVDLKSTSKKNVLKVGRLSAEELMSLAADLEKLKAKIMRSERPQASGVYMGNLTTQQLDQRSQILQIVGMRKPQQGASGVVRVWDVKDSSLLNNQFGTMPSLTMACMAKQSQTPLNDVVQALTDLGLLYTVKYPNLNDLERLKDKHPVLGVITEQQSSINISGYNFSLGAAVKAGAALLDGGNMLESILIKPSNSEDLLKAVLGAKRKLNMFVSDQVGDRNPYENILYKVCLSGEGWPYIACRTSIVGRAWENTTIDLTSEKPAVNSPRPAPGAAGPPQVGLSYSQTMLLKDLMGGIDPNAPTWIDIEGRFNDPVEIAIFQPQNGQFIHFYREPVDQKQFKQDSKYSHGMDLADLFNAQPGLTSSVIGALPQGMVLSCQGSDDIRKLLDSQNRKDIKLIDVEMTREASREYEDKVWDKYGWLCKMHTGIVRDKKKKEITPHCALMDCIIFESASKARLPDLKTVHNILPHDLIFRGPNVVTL
# [3] = Cytotoxicity counterscreen for inhibitors of SARS-CoV-2 cell entry (AID 1645845); further: nearly all actives have a fitted effect of over 50% in size; further: potency means the concentration at half of the fitted maximal effect; on activity change, negative = cytotoxicity: on the % scale 0 is the no-effect control and ±100 the full control effect
# Summary of the method: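 Expi293F/hACE2 cells seeded overnight; cpd pin-transferred in DMSO, 1 h preincubation, + media, 48 h 37 C 5% CO2; ATPLite 1step luminescence; normalized to cells and no cells.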
# [4] = Primary qHTS to identify inhibitors of SARS-CoV-2 cell entry (AID 1645846); settings: activity change, negative = inhibition: at 57.1 µM (top of the series) unless noted; further: nearly all actives have a fitted effect of over 45% in size; further: potency means the concentration at half of the fitted maximal effect
# Summary of the method: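 Using luciferase-reporting pseudoviruses carrying Wuhan-Hu-1 spike, the screen tracks entry into stably ACE2-expressing cells over 48 hr. Activity is expressed relative to spike particles versus particles lacking any fusion protein.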
# [5] = VSVG counterscreen qHTS to identify inhibitors of SARS-CoV-2 cell entry (AID 1645847); further: potency means the concentration at half of the fitted maximal effect; nearly all actives have a fitted effect of over 65% in size
# Summary of the method: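 Entry of VSV-G pseudotyped particles into human ACE2-expressing HEK293 cells was measured by luciferase luminescence 48 h after infection, with compound added 1 h beforehand.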
# [6] = qHTS for Inhibitors of the Functional Ribonucleoprotein Complex (vRNP) of Lymphocytic Choriomeningitis Arenaviruses (LCMV): Viability assay - alamar blue signal for LCMV Primary Screen (AID 1347085; calls by dose curve; tested in HEK293 reporter line; further: nearly all actives have a fitted effect of over 80% in size; further: potency means the concentration at half of the fitted maximal effect)
# [7] = molecular target: Alpha-galactosidase (Coffea arabica) (UniProt Q42656); test: Counterscreen for Glucocerebrosidase Inhibitors: qHTS Assay for Coffee Bean alpha-Galactosidase at pH 4.5 (AID 957; active means well fitted curve in the direction sought with a large enough effect; an effect the other way counts as inactive or inconclusive;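 further: plate controls were enzyme alone for no effect and no enzyme for full effect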)
# Chain of Alpha-galactosidase (Coffea arabica) (Q42656 whole entry, looked up): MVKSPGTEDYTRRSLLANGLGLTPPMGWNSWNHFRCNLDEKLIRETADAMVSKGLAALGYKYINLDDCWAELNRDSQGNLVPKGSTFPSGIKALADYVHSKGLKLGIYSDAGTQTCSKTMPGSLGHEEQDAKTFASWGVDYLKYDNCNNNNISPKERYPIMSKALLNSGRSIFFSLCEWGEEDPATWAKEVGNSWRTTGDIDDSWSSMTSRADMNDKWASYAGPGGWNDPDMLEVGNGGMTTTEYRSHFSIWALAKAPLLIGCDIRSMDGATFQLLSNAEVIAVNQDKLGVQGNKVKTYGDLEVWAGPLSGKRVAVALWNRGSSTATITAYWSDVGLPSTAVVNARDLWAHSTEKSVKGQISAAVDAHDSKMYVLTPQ
# Summary of the method: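 AC50 values derive from Hill-equation modeling of concentration-response data, normalized to no-enzyme and full-activity controls. The pH 4.5 citrate assay used 2 nM coffee bean enzyme and 80 uM fluorogenic substrate for 20 min.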
# [8] = molecular target: Alpha-galactosidase (Coffea arabica) (UniProt Q42656); test: Counterscreen for Glucocerebrosidase Inhibitors: qHTS Assay for Coffee Bean alpha-Galactosidase at pH 5.9 (AID 998; active means well fitted curve in the direction sought with a large enough effect; an effect the other way counts as inactive or inconclusive;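 further: plate controls were uninhibited enzyme for no effect and no-enzyme basal signal for full effect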)
# Summary of the method: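 Green coffee bean enzyme (2 nM final) was incubated with compounds (0.7 nM–77 uM) and 4-methylumbelliferyl alpha-D-galactopyranoside (80 uM) in citrate buffer pH 5.9, 20 min at room temperature. High-pH stop; fluorescence 365/440 nm; AC50 from Hill fits.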
# [9] = Inducers of the Endoplasmic Reticulum Stress Response (ERSR) in human glioma: Validation (AID 504836; active means well fitted curve in the direction sought with a large enough effect; an effect the other way counts as inactive or inconclusive; further: 0% is about no effect)
# Summary of the method: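 Stably transfected U87-MG human glioma cells carrying a GRP78-based luminescent sensor were seeded at 1000 cells/well, pin-dosed with compounds and incubated 16 h. Luciferase reagent was then added, and end-point luminescence was read after 10 min at room temperature.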
# [10] = Confirmatory qHTS for VERO E6 Cytotoxicity Assay: Counterscreen for SARS-CoV-2 CPE Assay (AID 1508605); further: potency means the concentration at half of the fitted maximal effect; nearly all actives have a fitted effect of over 60% in size
# [11] = molecular target: Peroxisome proliferator-activated receptor delta (Homo sapiens) (UniProt Q03181); test: qHTS assay for small molecule agonists of peroxisome proliferator-activated receptor delta signaling (AID 588534);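 further: 0% = DMSO basal wells and 100% = positive control agonist at 10 µM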
# Chain of Peroxisome proliferator-activated receptor delta (Homo sapiens) (Q03181 whole entry, looked up): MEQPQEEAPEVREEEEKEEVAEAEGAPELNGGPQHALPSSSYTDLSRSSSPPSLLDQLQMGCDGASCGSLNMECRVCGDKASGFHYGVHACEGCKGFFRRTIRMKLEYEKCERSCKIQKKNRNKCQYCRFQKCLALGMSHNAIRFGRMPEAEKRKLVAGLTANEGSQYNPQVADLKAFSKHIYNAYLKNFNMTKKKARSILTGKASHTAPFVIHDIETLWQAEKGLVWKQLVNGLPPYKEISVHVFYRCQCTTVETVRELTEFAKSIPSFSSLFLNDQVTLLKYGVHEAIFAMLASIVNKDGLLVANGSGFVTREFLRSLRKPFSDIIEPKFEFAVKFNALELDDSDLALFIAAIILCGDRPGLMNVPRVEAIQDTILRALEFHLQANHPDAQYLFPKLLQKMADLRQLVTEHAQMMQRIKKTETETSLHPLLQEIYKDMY
# Summary of the method: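 Reporter cells were plated and held 5 hrs at 37 C before compounds were added. After 18 hrs at 37 C, CCF4 dye was loaded for 2 hrs at RT and fluorescence measured.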
# [12] = qHTS profiling of the MIPE4 collection as inhibitors of Plasmodium falciparum (3D7) proliferation (AID 743344; call rule not given here;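 further: scaled between DMSO vehicle wells and 0.29 µM artemisinin as full inhibition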); settings: P. falciparum 3D7 in erythrocytes, SYBR Green DNA fluorescence, 72 h; at 28.5 µM (top of the series) unless noted
# Summary of the method: (§1)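 Erythrocytes infected with P. falciparum (0.3% parasitemia, 2.5% hematocrit) incubated with compounds 72 h at 37 C, 5% CO2. Lysis with saponin/Triton buffer containing SYBR Green I, overnight at room temperature in the dark; DNA fluorescence (485/535 nm) normalised to 0.29 uM artemisinin and DMSO.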
# [13] = qHTS profiling of the MIPE4 collection as inhibitors of Plasmodium falciparum (DD2) proliferation (AID 743345; call rule not given here); settings: P. falciparum Dd2 in erythrocytes, SYBR Green DNA, 72 h; at 28.5 µM (top of the series) unless noted
# Summary of the method: as §1
# [14] = molecular target: DNA polymerase eta (Homo sapiens) (UniProt Q9Y253); test: qHTS for Inhibitors of Polymerase Eta: Confirmatory Assay for Cherry-picked Compounds (AID 720502; active means well fitted curve in the direction sought with a large enough effect; an effect the other way counts as inactive or inconclusive; further: potency means the concentration at half of the fitted maximal effect); settings: Pol eta primer extension, TAMRA/BHQ fluorescence, 10 min
# Chain of DNA polymerase eta (Homo sapiens) (Q9Y253 whole entry, looked up): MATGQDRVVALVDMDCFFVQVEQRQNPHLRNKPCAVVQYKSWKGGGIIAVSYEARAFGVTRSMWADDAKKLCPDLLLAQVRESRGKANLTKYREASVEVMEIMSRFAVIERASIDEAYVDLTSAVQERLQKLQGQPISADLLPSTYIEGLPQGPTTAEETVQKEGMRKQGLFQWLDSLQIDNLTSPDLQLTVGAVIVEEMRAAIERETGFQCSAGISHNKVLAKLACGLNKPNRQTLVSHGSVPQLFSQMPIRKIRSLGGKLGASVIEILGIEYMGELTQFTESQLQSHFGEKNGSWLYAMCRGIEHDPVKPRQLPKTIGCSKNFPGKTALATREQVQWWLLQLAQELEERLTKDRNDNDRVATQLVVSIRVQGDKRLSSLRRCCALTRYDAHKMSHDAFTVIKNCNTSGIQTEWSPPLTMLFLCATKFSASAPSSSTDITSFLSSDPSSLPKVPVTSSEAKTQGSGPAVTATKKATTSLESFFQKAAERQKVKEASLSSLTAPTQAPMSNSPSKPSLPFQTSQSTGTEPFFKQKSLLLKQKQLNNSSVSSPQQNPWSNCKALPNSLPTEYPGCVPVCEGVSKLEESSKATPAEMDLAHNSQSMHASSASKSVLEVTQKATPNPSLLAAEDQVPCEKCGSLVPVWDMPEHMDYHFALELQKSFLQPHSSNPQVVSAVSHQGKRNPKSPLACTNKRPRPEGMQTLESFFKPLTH
# Summary of the method: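 Human Pol eta (10 nM) was preincubated with compounds for 15 min at room temperature before adding 50 nM (final) DNA substrate: primer plus TAMRA reporter strand annealed to a BHQ-2-labeled template. Fluorescence (ex 525/em 598 nm) was read at 0 and 10 min.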
smiles,measurement,setting,value
NC(=O)Nc1cc(-c2ccc(CN3CCOCC3)cc2)sc1C(N)=O,Potency,[1],7.69 µM (active)
same,Potency,[2],inactive
same,Potency,[3],inactive
same,"activity change, negative = inhibition",[4],-10.1%
CCOC(=O)C1=C(C)NC(=S)NC1c1cccc(O)c1 (stereo unspecified),Potency,[1],0.344 µM (active)
same,Potency,[3],inactive
same,"activity change, negative = inhibition",[4],-13.9%
CC1=C(CC(=O)O)c2cc(F)ccc2C1=Cc1ccc(S(C)=O)cc1 (stereo unspecified),Potency,[1],38.5 µM (active)
same,Potency,[3],inactive
CC(C)CNc1ccnc(NCc2csc(-c3ccccc3)n2)n1,Potency,[1],13.7 µM (active)
same,Potency,[2],15.3 µM (active)
same,Potency,[3],22.4 µM (active)
c1ccc2c(Cc3c[nH]c4ccccc34)c[nH]c2c1,Potency,[1],4.32 µM (active)
same,Potency,[2],13.7 µM (active)
same,Potency,[3],inactive
COc1ccc(S(=O)(=O)Nc2cccnc2Nc2ccc(O)cc2)cc1,Potency,[1],0.273 µM (active)
same,Potency,[4],6.31 µM (active)
same,Potency,[5],541 nM (active)
CCOC(=O)N[C@@H]1CC[C@@H]2[C@@H](C1)C[C@H]1C(=O)O[C@H](C)[C@H]1[C@@H]2C=Cc1ccc(-c2cccc(F)c2)cn1,Potency,[6],5.44 µM (active)
O=C1NC(=O)c2cc(Nc3ccccc3)c(Nc3ccccc3)cc21,outcome,[7],inactive
same,outcome,[8],inactive
same,outcome,[9],inactive
same,Potency,[1],inactive
same,Potency,[10],11.2 µM (active)
C[C@]12CC[C@@H]3c4ccc(O)cc4CC[C@H]3[C@H]1CC[C@H]2O,Potency,[11],inactive
same,Potency,[1],9.68 µM (active)
same,Potency,[2],1.22 µM (active)
Cc1ccn(-c2ccc(-c3ncco3)cc2)c(=O)c1-c1ccc2nc(N)ncc2c1,Potency,[1],3.43 µM (active)
same,Potency,[2],inactive
same,Potency,[3],inactive
same,Potency,[4],inactive
NC(=O)N1CCC(CC(=O)N2CCC([C@H]3c4ncc(Br)cc4CCc4cc(Cl)cc(Br)c43)CC2)CC1,Potency,[1],inactive
same,Potency,[2],12.2 µM (active)
same,"activity change, negative = inhibition",[4],-87.3%
COC1CCC(OC2CC(C3(C)CCC4(CC(O)C(C)C(C(C)/C=C(\C)C(=O)C(C)CC(C)C(=O)O)O4)O3)OC3(OC(C4OC(O)(CO)C(C)CC4C)CC3C)C2C)OC1C (stereo unspecified),Potency,[6],inactive
O=C1OC[C@H](Cc2ccc3c(c2)OCO3)/C1=C\c1ccc2c(c1)OCO2,Potency,[6],inactive
CCCCC[C@H]1CCCCC[C@@H](O)C[C@H](O)[C@H](O)/C=C/C(=O)O1,Potency,[6],inactive
CS(=O)(=O)N1CCc2c(-c3cnc(N)nc3)nc(N3CCOCC3)nc21,Potency,[1],0.273 µM (active)
same,Potency,[2],inactive
same,Potency,[3],3.55 µM (active)
O=c1ccc2ccc(O)c(O)c2o1,outcome,[7],inactive
same,outcome,[8],inactive
same,Potency,[1],inactive
same,Potency,[6],inactive
COc1ccc(C=Cc2cc(OC)c(OC)c(OC)c2)cc1NC(=O)[C@H](N)CO,Potency,[1],0.0022 µM (active)
same,Potency,[2],inactive
same,"activity change, negative = inhibition",[4],-66.1%
c1cc(N[C@@H]2CCNC2)nc(-c2cnc3ccc(-c4cn[nH]c4)cn23)c1,Potency,[1],10.9 µM (active)
same,Potency,[2],inactive
COc1c(O)c2c(=O)cc(OC)c3c4c(OC)cc(=O)c5c(O)c(OC)c6c(c(c1C[C@@](C)(O)[C@H]6C(C)=O)c23)c54,Potency,[6],inactive
O=C(Nc1cccc(Br)c1)c1cccc(S(=O)(=O)N2CCCCCC2)c1,Potency,[1],24.3 µM (active)
same,Potency,[2],15.3 µM (active)
same,Potency,[4],31.6 µM (active)
CN(C)CCOc1ccc(C(=C(CCCl)c2ccccc2)c2ccccc2)cc1,"parasite growth, % of DMSO control",[12],67.8%
same,"parasite growth remaining, % of DMSO control (lower = more inhibition)",[13],55.4%
same,Potency,[1],12.2 µM (active)
COCCOc1ccc2c(c1)ncn2-c1ccc2cccc(N3CCC(N)CC3)c2n1,Potency,[1],24.3 µM (active)
same,Potency,[2],inactive
same,Potency,[4],12.6 µM (active)
C[C@@H]1COC(Nc2ccc3ncnc(Nc4ccc(OCc5nccs5)c(Cl)c4)c3c2)=N1,Potency,[1],1.53 µM (active)
same,Potency,[2],1.22 µM (active)
same,Potency,[3],31.6 µM (active)
C[C@@H](NC(=O)c1ncnc(N)c1Cl)c1ncc(C(=O)Nc2cc(C(F)(F)F)c(Cl)cn2)s1,Potency,[1],24.3 µM (active)
same,Potency,[3],inactive
CNC(=O)c1ccc(Nc2cc(Nc3ccccc3S(=O)(=O)C(C)C)c3cc[nH]c3n2)nc1,Potency,[1],8.63 µM (active)
same,Potency,[2],27.3 µM (active)
CCCCCCN(CCCCCC)C(=O)Cc1c(-c2ccc(F)cc2)[nH]c2ccccc12,outcome,[7],inactive
same,outcome,[8],inactive
same,outcome,[9],inactive
same,Potency,[1],inactive
CC=CC[C@@H](C)C(=O)[C@H]1C(=O)N[C@@H](C(C)C)C(=O)N(C)CC(=O)N(C)[C@@H](CC(C)C)C(=O)N[C@@H](C(C)C)C(=O)N(C)[C@@H](CC(C)C)C(=O)N[C@@H](C)C(=O)N[C@H](C)C(=O)N(C)[C@@H](CC(C)C)C(=O)N(C)[C@@H](CC(C)C)C(=O)N(C)[C@@H](C(C)C)C(=O)N1C,Potency,[6],inactive
COc1cc2ncnc(Nc3cccc(Br)c3)c2cc1OC,Potency,[1],0.344 µM (active)
same,Potency,[3],inactive
same,"activity change, negative = inhibition",[4],-19.5%
CN(C)N=Nc1nc[nH]c1C(N)=O,Potency,[1],17.2 µM (active)
same,Potency,[3],inactive
Cc1cc(C(=O)N2CCN(c3cccc(Cl)c3)CC2)n(-c2ccccc2)n1,Potency,[1],0.611 µM (active)
same,Potency,[2],6.85 µM (active)
same,Potency,[3],inactive
same,Potency,[5],3410 nM (active)
Cc1ccc(NC(=O)c2cccc(N(C)C)c2)cc1NC(=O)c1ccc(O)cc1,Potency,[1],12.2 µM (active)
same,Potency,[3],inactive
C#Cc1cccc(Nc2ncnc3cc(OCCOC)c(OCCO)cc23)c1,"parasite growth remaining, % of DMSO control (lower = more inhibition)",[13],36.9%
same,Potency,[1],10.9 µM (active)
same,Potency,[3],inactive
Cn1cc(C2=C(c3c4n(c5ccccc35)CCC(CN)C4)C(=O)NC2=O)c2ccccc21 (stereo unspecified),Potency,[1],17.2 µM (active)
same,"activity change, negative = cytotoxicity",[3],-8.45% [at 11.3 µM] (inactive)
same,"activity change, negative = inhibition",[4],-9.15% [at 11.3 µM]
Cc1cnc(Nc2ccc(CN3CCOCC3)cc2)nc1Nc1cccc(S(=O)(=O)NC(C)(C)C)c1,Potency,[1],4.32 µM (active)
same,Potency,[3],12.6 µM (active)
C=C1C(=O)OC2CC3(C)OC3CCC(C)=CC(OC(C)=O)C12 (stereo unspecified),Potency,[6],inactive
C[C@@H]1C[C@@H]2O[C@H]2/C=C\C=C\C(=O)Cc2c(Cl)c(O)cc(O)c2C(=O)O1,Potency,[14],26.9 µM (active)
same,Potency,[1],6.31 µM (active)
Cc1c(Cn2c(C)nc3c(C(=O)O)cc(N4CCOCC4)cc32)cccc1C(F)(F)F,Potency,[1],1.09 µM (active)
same,Potency,[3],inactive
same,"activity change, negative = inhibition",[4],-3.96%
